# Bioassay records deposited in PubChem by National Center for Advancing Translational Sciences (NCATS).
# Compounds with a hit are over-represented: about 8% of the library has one in this group of screens.
# MCF10A rereplic – A quantitative high throughput screen for small molecules that induce DNA re-replication in MCF 10a normal breast cells | Potency, µM (top dose mostly 46.1 µM), without a hit: at the top dose activity, positive = re-replication, usual class: activators | 350,000 compounds, 2.9% hits | MCF 10A DNA re-replication, Hoechst nuclear intensity, 48 h; note: % of control where 0% means no effect; nearly all actives have a fitted effect of over 50% in size
# HT1080NT lethal – qHTS for induction of synthetic lethality in tumor cells producing 2HG: qHTS for the HT-1080-NT fibrosarcoma cell line. 360,000 compounds, 1.6% hits. Potency, µM (series often up to 46.1 µM), for inactives: at the top dose activity, negative = less viability, hits mostly cytotoxic. HT-1080-NT fibrosarcoma viability, CellTiter-Glo ATP luminescence, 48 h;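 note: NT is the 2HG producing partner of a matched IDH1 knockdown line; 0% = DMSO-treated cells and -100% = media-only wells without cells; nearly all actives have a fitted effect of over 55% in size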
#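 Fibrosarcoma NT cells, 750 per well in 5% FBS RPMI, were exposed to compound for 48 hours. Viability: CellTiter-Glo luminescence.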
# KB-V1 cytotox – qHTS assay for MDR1-selective chemotherapeutics: Primary screen using the drug-selected MDR subline cells KB-V1 | Potency, µM (titrated, usually from 46.1 µM), hits mostly cytotoxic | 400,000 compounds, 3.4% hits | KB-V1 MDR cells viability, CellTiter-Glo, 72 h | AID 1347076, 2019; note: % is set by controls: 0 for no effect and ±100 for the full control effect; nearly all actives have a fitted effect of over 60% in size
#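 Luminescent ATP read-out (CellTiter-Glo, 10 min) measures survival of drug-selected KB-V1 MDR cells after 72 h, 37 degrees C compound exposure. Medium: phenol-red-free DMEM, 10% FBS. Values from fitted concentration-response curves.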
# HT1080 IDH1KD tx – qHTS for induction of synthetic lethality in tumor cells producing 2HG: qHTS for the HT-1080-IDH1KD cell line; HT-1080 IDH1 knockdown viability, ATP luminescence, 48 h; Potency, µM (titrated, usually from 46.1 µM), without a hit: at the top dose activity, negative = toxicity, actives largely listed as cytotoxic; 360,000 compounds, 2% hits;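 note: 0% = DMSO wells and -100% = cell-free medium wells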
#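 Luminescent ATP read-out (CellTiter-Glo, 10 min at room temperature) after 48 h compound exposure at 37 °C gave viability of IDH1-knockdown HT-1080 cells. Activity was normalised to DMSO and cell-free wells, then fitted as concentration-response curves.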
# SW480 rereplic – A quantitative high throughput screen for small molecules that induce DNA re-replication in SW480 colon adenocarcinoma cells; SW480 DNA re-replication, Hoechst DNA content imaging, 48 h; Potency, µM (series often up to 46.1 µM), inactives show top-dose re-replication activation, actives largely listed as activators; 340,000 compounds, 1.8% hits; note: % of control where 0% means no effect; nearly all actives have a fitted effect of over 55% in size
#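 Quantitative HTS format with DMSO vehicle controls; 48 hr drug incubation at 37 C, then 40 min Hoechst staining and scanning imager measurement at 405 nm excitation.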
# KB-3-1 tox – qHTS assay for MDR1-selective chemotherapeutics: Primary screen using the parental adenocarcinoma cell KB-3-1; AID 1347075, 2019; Potency, µM (highest dose often 46.1 µM), hits mostly cytotoxic; KB-3-1 viability, CellTiter-Glo ATP luminescence, 72 h; 400,000 compounds, 1.4% hits; note: % is set by controls: 0 for no effect and ±100 for the full control effect; nearly all actives have a fitted effect of over 60% in size
#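 Cytotoxicity in the drug-sensitive parental line KB-3-1 was scored as loss of CellTiter-Glo luminescence following 72 h incubation with compound. Values come from curve fitting of normalized concentration-response data.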
# An asterisk follows results filed as active; i = inactive; ? = inconclusive; nt = not tested or not shown; [ ] = remark or other dose. Calls come from the whole dose curve; as a rule, active = well fitted curve in the direction sought with a large enough effect; inconclusive = small, poorly fitted or top-dose-only effect, or another doubt; inactive = no such curve, though single readings can be large; an effect the other way counts as inactive or inconclusive. Potency is the fitted concentration of half-maximal effect.
SMILES,MCF10A rereplic,HT1080NT lethal,KB-V1 cytotox,HT1080 IDH1KD tx,SW480 rereplic,KB-3-1 tox
CCOc1c(Cl)cc(CNC(C)(C)CC(C)(C)C)cc1OC,8.2µM*,?,?,?,4.1%,?
Cc1c(/C=C/C(=O)c2cccs2)cnn1C,20.6µM*,-11.3%,i,-4.2%,?,i
Cc1ccn2c(=O)c(NC(=O)c3cccs3)c(C)nc2c1,-0.7%,-4.0%,i,-1.7%,23.1µM*,i
Cc1ccc(-c2nnc(NCc3nc4ccccc4[nH]3)c3ccccc23)cc1S(=O)(=O)N1CCOCC1,25.2%,-2.9%,i,-4.9%,6.9%,i
COc1cc(/C=C(\C#N)c2ccccn2)cc(OC)c1O,?,-7.7%,?,-18.0%,?,7.31µM*
CCc1ccc(Nc2sc(C(=O)c3ccc(F)cc3)c(N)c2S(=O)(=O)c2ccccc2)cc1,nt,nt,i,nt,nt,i
CC(C)(C)c1ccc(C(=O)NCC(c2cccs2)S(=O)(=O)c2cccs2)cc1 (centres undefined),nt,nt,i,nt,nt,i
COc1ccc(C(=O)CCS(=O)(=O)c2ccc(C)cc2)cc1OC,?,-5.6%,i,?,5.17µM*,i
O=C(COC(=O)c1cccc(O)c1)c1ccccc1,-0.5%,15.6%,i,18.6%,?,i
CCc1ccc(-c2cn3nc(CC)sc3n2)cc1,nt,nt,i,nt,nt,i
CCCOC(=O)C(=O)NNc1ccccc1,21.0%,3.66µM*,i,5.17µM*,6.8%,?
c1ccc(-c2ccc(CN3CCSCC3)cc2)cc1,-8.4%,3.5%,i,3.3%,7.6%,i
CC(C)CCNC(=O)c1ccc(CS(=O)(=O)Cc2ccccc2F)o1,-2.7%,8.3%,i,2.8%,-3.2%,i
CCOC(=O)N/N=C/c1c(C)c(C(=O)c2ccc(F)cc2)n2ccccc12,-2.1%,17.6%,i,17.3%,-3.8%,i
O=C(CSc1nc2ccccc2c(=O)n1-c1ccc(F)cc1F)Nc1ccc2c(c1)CCC2,?,-11.2%,i,-11.0%,1.2%,i
Cc1cccc(N=Nc2ccc(O)c3ncccc23)c1,?,?,i,7.31µM*,-64.2%,?
O=c1nccc(N/N=C/c2ccccc2O)[nH]1,7.6%,1.16µM*,i,?,?,6.51µM*
CCN1CCN(c2ccc(NC(=O)COc3ccc(Cl)cc3C)cc2)CC1,?,-0.9%[9.24 µM],?,11.9%,14.6µM*,?
CN(C1CCCCC1)S(=O)(=O)CCNC(=O)c1ccccc1,1.3%,-0.6%,i,5.6%,-1.6%,i
Cc1ccc(OCC(=O)OCc2cc(=O)n3nc(C4CCCCC4)sc3n2)cc1,nt,nt,?,nt,nt,i
CN(C)Cc1n[nH]c(=O)c2ccccc12,1.6%,-5.4%,i,-0.3%,0.7%,i
CCS(=O)(=O)c1ncc(Cl)c(C(=O)Nc2ccccc2OC)n1,2.31µM*,-16.8%,?,?,2.91µM*,2.59µM*
CCOc1ccccc1NC(=O)c1nc(S(=O)(=O)Cc2ccccc2)ncc1Cl,4.11µM*,2.5%,?,-5.1%,26.9%,?
